GLP1R cytotox: cytotoxicity in counter-screen for GLP-1R inverse agonists; HEK293 cAMP-luciferase reporter cells, luminescence, 24 h; Potency, µM (titrated, usually from 38.3 µM), without a hit: top-dose activity change, negative = inhibition, usual class: inhibitors; hit rate 0.13% among 410,000; AID 624418;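 note: loss of luciferase light is scored as toxicity; % is set by controls: 0 for no effect and ±100 for the full control effect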
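To flag toxic compounds, the library was rerun on cells for 24 hr at 37 deg C and 5% CO2. Viability-linked luminescence was captured 12 min after adding luciferase detection reagent.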
PTHR1 agonist: PTHR1 (human) receptor agonism | Q03431 | HEK293 GP2 PTHR1 cells, GloSensor cAMP luminescence, 1 h | Potency, µM (top dose mostly 115 µM), inactives show at the top dose activation, usual class: activators | hit rate 0.075% among 410,000; note: nearly all actives have a fitted effect of over 55% in size
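HEK-293-derived GP2 cells expressing PTHR1 and a GloSensor cAMP reporter, 3,000/well, plated overnight, given luciferin plus IBMX (each 0.5 mM as added) for 1 h at 37 °C, then compound for 1 h at 37 °C. Luminescence was read after 15 min at room temperature.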
RGS4 inh: human RGS4 inhibition; P49798; Transcreener GDP fluorescence polarization, RGS4-accelerated GTP hydrolysis; Potency, µM (titrated, usually from 114 µM), inactives show at the highest dose activity change, negative = inhibition, most hits filed as inhibitors; hit rate 0.039% among 390,000; note: % is set by controls: 0 for no effect and ±100 for the full control effect; nearly all actives have a fitted effect of over 75% in size
Target sequence (P49798 whole entry, looked up): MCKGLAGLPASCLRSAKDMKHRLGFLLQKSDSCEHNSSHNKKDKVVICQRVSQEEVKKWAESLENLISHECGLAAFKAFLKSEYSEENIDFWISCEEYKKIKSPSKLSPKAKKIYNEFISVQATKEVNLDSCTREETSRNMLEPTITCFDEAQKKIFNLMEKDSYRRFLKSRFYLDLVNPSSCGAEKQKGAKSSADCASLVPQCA
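MLSMR compounds (23 nl, pin-transferred) preincubated 10 min at room temperature with a 500nM (2x) first reagent, then RGS4 at 900nM (2x) plus Transcreener GDP mix added; fluorescence polarization (620/688 nm) read before and after 90 min at 30 °C.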
GLP1R inv ag: GLP-1 receptor (human) inverse agonism; hit rate 1.6% among 410,000; AID 624417; P43220; Potency, µM (doses to about 38.3 µM), for inactives: top-dose activity change, negative = inhibition, most hits filed as inhibitors; HEK293 GLP-1R CRE-luciferase, luminescence, 24 h; GLP-1R form is constitutively active; note: % is set by controls: 0 for no effect and ±100 for the full control effect; nearly all actives have a fitted effect of over 55% in size
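Inverse agonism was detected as reduced cAMP-driven luciferase luminescence after 24 h compound treatment. The cells were HEK293 clones expressing constitutively active human GLP-1R with the reporter. Reporter-only and GPR119 cell lines served as counterscreen controls.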
GLP1R ag: agonists of human GLP-1 receptor; HEK293 GLP-1R CRE-luciferase, luminescence, 4-6 h; cells express a hypersensitive GLP-1R form; Potency, µM (series often up to 45.6 µM), for the others: at the top dose activation, hits mostly activators; hit rate 0.007% among 380,000; AID 624172; note: % of control where 0% means no effect
GCN5L2 inh: inhibitors of human GCN5L2 histone acetyltransferase; Q92830; GCN5L2 HAT assay, ThioGlo1 CoA-SH fluorescence; Potency, µM (highest dose often 58.9 µM), inactives show at the top dose activity change, negative = inhibition, most hits filed as inhibitors; hit rate 0.21% among 390,000; note: % is set by controls: 0 for no effect and ±100 for the full control effect
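ThioGlo1-coupled HAT assay: 20nM GCN5L2, 70uM acetyl-CoA, 75uM H3(1-25) peptide, pH 7.5. Fluorescence read at 340/540nm at start and after 20 min at room temperature.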
* = called active by the depositor; [ ] = another dose, or the depositor's remark. The list is not random: actives were taken first. Their share in the collection is about 1.8%. Calls come from the whole dose curve; as a rule, active = well fitted curve in the direction sought with a large enough effect; inconclusive = small, poorly fitted or top-dose-only effect, or another doubt; inactive = no such curve, though single readings can be large; an effect the other way counts as inactive or inconclusive. Potency is the fitted concentration of half-maximal effect.

CC(C)Oc1cccc(-c2nnc(SCC(=O)Nc3ccc4c(c3)OCCO4)n2N)c1 was read as GLP1R cytotox -2%, PTHR1 agonist inactive, RGS4 inh 4%, GLP1R inv ag 0%, GLP1R ag -15% and GCN5L2 inh 25µM*.
O=C(NCCN1CCN(c2ccccc2)CC1)C1CCN(S(=O)(=O)c2cccc3nonc23)CC1 was read as GLP1R cytotox 12%, PTHR1 agonist inactive, RGS4 inh 17%, GLP1R inv ag 2%, GLP1R ag -13% and GCN5L2 inh 1.8µM*.
For Cn1ncc(S(=O)(=O)Cc2ccccc2)c(Br)c1=O the results were RGS4 inh 2.7µM* and GCN5L2 inh -20%.
For CN1CCN(CCCNC(=O)Cn2c(-c3cccs3)cc3cc(Cl)ccc32)CC1 the results were GLP1R cytotox -20%, PTHR1 agonist -16%, RGS4 inh -1%, GLP1R inv ag -24% and GCN5L2 inh -1%.
For Clc1ccc(Cn2c(-c3cccnc3Cl)nc3ccccc32)cc1 the results were GLP1R cytotox 8%, PTHR1 agonist -20%, RGS4 inh 6%, GLP1R inv ag -9%, GLP1R ag -6% and GCN5L2 inh -4%.
`Cc1nn(-c2ccc(C(F)(F)F)cn2)c(C)c1Oc1ccccc1O` gave GLP1R cytotox -30%, PTHR1 agonist inactive, RGS4 inh -21%, GLP1R inv ag 7.9µM*, GLP1R ag -1% and GCN5L2 inh inconclusive.
Screening O=C1OC(c2ccc(Cl)cc2)=N/C1=C\C=C\c1ccco1 returned GLP1R cytotox 9%, PTHR1 agonist inactive, RGS4 inh -32%, GLP1R inv ag 19%, GLP1R ag -1% and GCN5L2 inh -24%.
`c1ccc2c(c1)OCC(CN1CCCCC1)O2` (stereo not given) gave GLP1R ag 20% and GCN5L2 inh -2%.
CC(=O)NC(CC(=O)N(C)C1CCCCC1)c1ccccc1 (stereo not given) was read as GLP1R cytotox -2%, PTHR1 agonist -20%, RGS4 inh 20%, GLP1R inv ag 4%, GLP1R ag 11% and GCN5L2 inh -2%.
Screening CCc1ccc(/C=C2\CN(CC)Cc3c2nc2ccccc2c3C(=O)O)cc1 returned GLP1R cytotox 3%, PTHR1 agonist inactive, RGS4 inh -10%, GLP1R inv ag 0%, GLP1R ag 3% and GCN5L2 inh 2µM*.
Screening Cc1ccc(-c2ccc(C3C4C=CCCC4(C)C(=O)N3Cc3ccccc3)c(F)c2)cc1 (stereo not given) returned RGS4 inh 4%.
`CCCCN(C)C(=O)CSc1nc2ccccc2nc1Cc1ccc(C)cc1` gave GLP1R cytotox -20%, PTHR1 agonist inactive, RGS4 inh -5%, GLP1R inv ag 11µM* and GCN5L2 inh -7%.
Screening CCC1C(=O)Nc2nc(-c3ccccc3)c(-c3ccccc3)n2N=C1C (stereo not given) returned GLP1R cytotox -6%, PTHR1 agonist inactive, RGS4 inh -9%, GLP1R inv ag inconclusive, GLP1R ag -4% and GCN5L2 inh -6%.
Screening COc1ccc(N2CCN(C(=O)c3ccc4c(c3)CCN4S(=O)(=O)c3ccccc3)CC2)cc1 returned GLP1R cytotox -15%, PTHR1 agonist -43%, RGS4 inh 4%, GLP1R inv ag inconclusive, GLP1R ag 9% and GCN5L2 inh -7%.
For CC(C)(C)OC(=O)N1CCN(c2nc(-c3cccs3)nc3ccccc23)CC1 the results were RGS4 inh 7%.

Screens (PubChem)
